Here are results for 40 compounds from PubChem BioAssay (NCATS).

Records with an inconclusive call do not appear. A call without a number means that no potency is given here. Activity calls are given as the source filed them. Calls come from the whole dose curve; as a rule, active = well fitted inhibition curve with a large enough effect; inconclusive = small, poorly fitted or top-dose-only effect; inactive = no such curve, though single readings can be large or run the other way.
Potency is the fitted concentration of half-maximal effect.

The assay in a line: Primary fluorescence-based thiol-reactive (MSTI) qHTS assay for identification of artifact compounds. (AID 1845221).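 For activity change, negative = thiol reactive: thiol-reactive compounds lower the probe fluorescence signal.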 Note: nearly all actives have a fitted effect of over 65% in size. As to conditions: MSTI thiol-reactivity probe, 1 h; series mostly up to 53.8 µM. An excerpt:
PI: Alexander Tropsha Ph.D.
UNC Eshelman School of Pharmacy
University of North Carolina, Chapel Hill, North Carolina
Hits from high-throughput screening (HTS) of chemical libraries are often false positives due to their interference with the assay detection technology. In response to this problem, we generated the largest publicly available library of chemical liabilities and developed a free webtool to predict HTS artifacts, both of which are described herein. More specifically, we generated, curated, and integrated HTS datasets for thiol reactivity, redox activity, and luciferase (firefly and nano) activity. Using these curated datasets, we developed and validated several Quantitative Structure-Interference Relationship (QSIR) models to predict nuisance behavior. […] These models were employed for virtual profiling of the National Center for Advancing Translational Science's (NCATS) in-house library, and 256 compounds for each assay were selected for the experimental validation of nuisance behavior. The BA for these external predictions ranged from 58 to 78% for compounds within the applicability domains of the models. […] The models developed in this study, along with aggregation models previously developed by our group (SCAM Detective) were implemented in "Liability Predictor," an online tool which may be used as part of chemical library design or for triaging HTS hits. Both the models and the curated datasets are publicly available at https://liability.mml.unc.edu/.
SEQUENCE No. (e.g., 1, 2, 3, etc.); […] (e.g., Cells, Incubation, Reagent, etc.); VALUE; DESCRIPTION.
1; Reagent; 4 uL; […].
2; Compounds and control; 16 nL; Kalypsis pin tool (Wako USA) equipped with a 1536-well pin head.
4; Detection; Fluorescence, ViewLux microplate reader, 525 nm excitation, 598 nm emission.
NOTES (numbers refer to Sequence numbers above)
1. Assays determining (E)-2-(4-mercaptostyryl)-1,3,3-trimethyl-3H-indol-1-ium (MSTI) reactivity were performed as previously described in the literature with modifications for the quick identification of compounds reacting with thiol. In brief, 4 uL of MSTI or positive control Acetyl-MSTI (final concentrations of 4 uM and 4 uM, respectively) in assay buffer (2% DMSO in 1X PBS pH 7.4) was dispensed into all wells of a 1536-well assay plate (solid-bottom black plate; Greiner Bio One, Monroe, NC).
2. A Wako Pin-tool (Wako Automation, Richmond, VA) was used to transfer 16 nL of compounds (consisting of 7-plates in qHTS format, final concentration range 18.3 nM to 114 uM) or control MLS001163887 (final concentration range 1.22 nM to 40 uM).
3. Plates were centrifuged (121xg, 15 seconds) and incubated for 1 hour at room temperature protected from light.
4. Samples were read for fluorescence (Ex/Em = 525(20)/598(25) nm) on a ViewLux CCD imager (PerkinElmer). Data were normalized to Acetyl-MSTI (0% activity) and MSTI (100% activity) and the resulting percent inhibition data were fitted to a 4-parameter Hill equation using NCATS in-house software.
Background: Quantitative high-throughput screening tests each substance at several concentrations.
In the case of `COc1ccc(-c2c(C)c(C(=O)NN3CCCCC3)nn2-c2ccc(Cl)cc2Cl)cc1`, the Potency result was “inactive”. As to `CC(C)n1cnc2c(Nc3cccc(Cl)c3)nc(NCCO)nc21`, the Potency result is “inactive”. `CC(=O)N1CCN([C@H]2CCN(C(=O)N(C)[C@H](C)c3cc(C(F)(F)F)cc(C(F)(F)F)c3)[C@@H](c3ccc(F)cc3C)C2)CC1`: the Potency entry is “inactive”. As to `CC1CCC2C(=CCC(O)C2(C)C)C1(C)Cc1c(O)cc(CO)c(C=O)c1O` (stereo not given), the Potency result is “inactive”.

As for `CC1CCC2(NC1)OC1CC3C4CC=C5CC(O[C@@H]6O[C@H](CO)[C@@H](O[C@@H]7O[C@@H](C)[C@H](O)[C@@H](O)[C@H]7O)[C@H](O)[C@H]6O[C@@H]6O[C@@H](C)[C@H](O)[C@@H](O)[C@H]6O)CCC5(C)C4CCC3(C)C1C2C` (stereo not given in full), the activity change, negative = thiol reactive was 179% [at 11.5 µM] (inactive). For `CC(C)(C)c1ccc(-c2nc3ccccc3[nH]2)cc1`, the Potency entry is “inactive”.

Consider `C[N+]1(C)[C@@H]2CC[C@H]1CC(OC(=O)C(O)c1ccccc1)C2` (stereo not given in full), for which the Potency result is “inactive”. With `N#CCC(C1CCCC1)n1cc(-c2ncnc3[nH]ccc23)cn1` (stereo not given), the Potency entry is “inactive”.

Take `N#Cc1ccc2c(c1)CCN(CCC1CCC(NC(=O)c3ccnc4ccccc34)CC1)C2` (stereo not given): the Potency result was “inactive”. With `COc1cc2ncnc(Nc3ccc(Oc4ccccc4)cc3)c2cc1OC`, the Potency result is “inactive”.

Regarding `CC/C(=C(\c1ccc(O)cc1)c1ccc(OCCNC)cc1)c1ccccc1`, the Potency result was “inactive”. On the same count and under the same terms, the same measure for `CC(=O)N1c2ccc(-c3ccc(C(=O)O)cc3)cc2C(Nc2ccc(Cl)cc2)CC1C` (stereo not given): “inactive”; for `Nc1nc(NCC2CCC(CNS(=O)(=O)c3cccc4ccccc34)CC2)nc2ccccc12` (stereo not given): “inactive”; for `Cc1ccc(C2(COC(=O)C(C)C)CO2)c(OC(=O)C(C)C)c1` (stereo not given): “inactive”.

With `COc1ccc2c(c1)C[C@H](C(=O)Nc1ccc(-c3cn[nH]c3)cc1OCCN(C)C)CO2`, the Potency entry is “inactive”. Still for that read-out and setting: the same measure for `Fc1ccccc1CNCc1ccc(-c2ccnc3[nH]ccc23)cc1`: “inactive”; for `COc1cc(-c2cc(-c3ccc(N4CCNCC4)cc3)cnc2C)cc(OC)c1OC`: “inactive”; for `CCC(=O)c1cc(-c2ccc(Cl)cc2)n(-c2ccc(S(N)(=O)=O)cc2)c1C`: “inactive”. Consider `CNc1ccc([N+](=O)[O-])cc1-n1cnc(-c2ccc(C(F)(F)F)cc2)c1`, for which the Potency entry was “inactive”.

On to `COc1ccc(CNC(=O)Nc2ncc([N+](=O)[O-])s2)cc1`, for which the Potency was 2670 nM (active). With `CC1CCN(C(c2ccc(F)cc2)c2ccc(C(C)C(=O)O)cc2-c2ccc(C(F)(F)F)cc2)CC1` (stereo not given), the Potency entry was “inactive”. On the same count and under the same terms, with `Cn1c(NC[C@@H](N)Cc2ccccc2)nc(-c2ccncc2)c(-c2ccc3ccccc3c2)c1=O` the entry was “inactive”; with `FC(F)(F)c1ccc(CNc2ccc(Cc3c[nH]c4ncccc34)cn2)cc1`, “inactive”.

For the compound `CN(CCCNC(=O)c1ccc2nc3c(c(Cl)c2c1)CCCC3)Cc1ccccc1`, the Potency entry was “inactive”. As for `C=C(C)C(=O)OC1[C@@H]2C(=C)C(=O)O[C@@H]2C[C@@H](C)[C@@H]2C=CC(=O)[C@@]12C` (stereo not given in full), the Potency result was “inactive”. For the compound `CC[C@H]1OC(=O)[C@H](C)[C@@H](O[C@H]2C[C@@](C)(OC)[C@@H](O)[C@H](C)O2)[C@H](C)[C@@H](O[C@@H]2O[C@H](C)C[C@H](N(C)C)[C@H]2O)[C@](C)(O)C[C@@H](C)/C(=N/OCOCCOC)[C@H](C)[C@@H](O)[C@]1(C)O`, the Potency result is “inactive”. With `O=[N+]([O-])c1ccc(-[n+]2nc(-c3ccccc3)nn2-c2ccc(I)cc2)cc1`, the Potency is 10600 nM (active).

For the compound `O=C(NNc1ccccc1)c1ccncc1`, the Potency result was “inactive”. Turning to `CC1(C)SC2C(NC(=O)[C@H](C(=O)O)c3ccsc3)C(=O)N2C1C(=O)O` (stereo not given in full), the Potency result was “inactive”.

With `COc1ccc2c3ccnc4ccc(=O)n(c2c1)c43`, the Potency entry is “inactive”. Regarding `Clc1ccccc1CNCC1CCC(CNCc2ccccc2Cl)CC1` (stereo not given), the Potency entry was “inactive”.

As to `CCOc1cc(CNC2CCCC2)cc(Cl)c1OCc1ccc(Cl)cc1`, the Potency result was “inactive”. Turning to `O=C(Nc1ncc(SCCN2CCCC2)s1)C1(c2ccc(S(=O)(=O)C3CC3)cc2)CC1C1CCCCC1` (stereo not given), the Potency entry was “inactive”. `CC1CCN(c2cc(NC(=O)c3ccccc3)ncn2)CC1`: the Potency result is “inactive”. For `N#Cc1cccc(C#N)c1-c1nc2c3ccccc3c3cc(Cl)ccc3c2[nH]1`, the Potency entry was “inactive”.

Consider `COc1cc(N2CCOCC2)ccc1Nc1ncc(F)c(Nc2ccccc2NS(C)(=O)=O)n1`, for which the Potency was 2380 nM (active). Consider `COCCNCc1ccc(-c2cc3nccc(Oc4ccc(NC(=S)NC(=O)Cc5ccc(F)cc5)cc4F)c3s2)nc1`, for which the Potency result was “inactive”. For `C=C1C(=O)O[C@H]2[C@H]1[C@@H](OC(=O)/C(C)=C\C)C[C@]1(C)O[C@@H]1[C@H]1O[C@H]1C(=C)[C@H]2O`, the Potency entry is “inactive”.

On to `CNC(=O)c1cccc2cc(Oc3ccnc4cc(OCC5(N)CC5)c(OC)cc34)ccc12`, for which the Potency entry is “inactive”. Consider `COc1ccc(-c2nc(-c3cc(C(F)(F)F)cc(C(F)(F)F)c3)n(Cc3ccc(C(N)=O)cc3)c2-c2ccc(OC)cc2)cc1`, for which the Potency result is “inactive”.
